Screening data (PubChem)
Sampled rows, rich in hits. Any-hit rate of the full collection: about 3.2%.
CRFR2-BP ag: agonists of human CRF-binding protein/CRF-R2 receptor complex; HEK293 CRF-R2/CRF-BP, calcium dye fluorescence (FLIPR); percent of saturating CRF peptide response; activation, % at 13.2 µM; actives 0.46% (n = 350,000);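 active = activation of at least 50%, plus an integration ratio under a set limit after plate pattern correction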;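 also: plate controls were neutral control wells without compound for no effect and CRF at EC100 for full effect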
CRFR2-BP antag: antagonists of CRF-binding protein/CRF-R2 receptor complex; HEK293 CRF-R2/CRF-BP, CRF-induced calcium fluorescence; inhibition, % at 11.8 µM; actives 0.59% (n = 350,000);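 active = inhibition of the ligand-induced calcium signal above about 50% at the single tested concentration, limit read from the data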
PfG6PD inh: PfG6PD (Plasmodium falciparum) enzyme inhibition; AID 504690; PfGluPho enzyme, NADPH resazurin-diaphorase fluorescence; inhibition, % at 20 µM; actives 0.78% (n = 350,000);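 active = inhibition reaching at least a set limit at 20 µM in the primary screen, cut at about 59% in these data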;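 also: 0% = DMSO wells with substrate and 100% = DMSO wells lacking glucose-6-phosphate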
aDG glyco up: alpha-DG glycosylation activation; activation, % at 10 µM; Pro5-aDG cells, alpha-DG glycosylation AlphaScreen (IIH6); 0% Pro5, 100% B10-LARGE cell signal; actives 0.22% (n = 360,000);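 active = activation of at least 8% versus controls, or a plate z-score of at least 8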;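 also: Pro5 are CHO cells carrying HIG-tagged alpha-DG that lacks glycosylation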
FAS TE block: blocks the thioesterase domain of human fatty acid synthase. recombinant FAS-TE, OMFH fluorogenic substrate, fluorescence endpoint. actives 0.67% (n = 360,000). P49327. inhibition, % at 15 µM;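 active = compounds whose normalised, plate-corrected inhibition of enzyme fluorescence in the single-dose primary screen is 50% or more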;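 also: 0% = DMSO with enzyme and 100% = substrate without enzyme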
Cardio protect: myocardial damage modulation in H9c2 cells | H9c2 cardiomyocytes, H2O2 injury protection, ATPLite, 2 h | AID 588492 | protection from H2O2 cell death, % at 20 µM | actives 0.63% (n = 360,000);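 active = compounds giving at least 50% protection of heart cells from peroxide-induced death in the single-dose screen, raw or plate-pattern-corrected value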;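 also: 0% = DMSO wells with peroxide and 100% = DMSO wells without peroxide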
* marks the source's active call; other numbers are inactive results; . = not tested or not shown.

SMILES | CRFR2-BP ag | CRFR2-BP antag | PfG6PD inh | aDG glyco up | FAS TE block | Cardio protect
Cc1ncc(CO)c2c1Oc1nc(-c3ccccc3)nc(SCC(=O)Nc3cccc(O)c3)c1C2 | 0.1 | -1.5 | 34.6 | -0.1 | -4.3 | 63.0*
Cc1cnc(C(=O)Nc2nnc(SCc3c(Cl)cccc3Cl)s2)cn1 | -2.1 | -5.4 | -41.5 | 0.0 | -1.3 | 54.5*
CC[C@]12c3[nH]c4ccc(OC)cc4c3CCN1C(=O)C(CC(=O)NCCC1=CCCCC1)C[C@@H]2C(=O)N1CCN(C(=O)C2CC2)CC1 (stereo partly specified) | -4.8 | -2.2 | 7.2 | -0.3 | 1.1 | -15.2
N#Cc1ccc(NC(=O)COC(=O)CSc2nnc(-c3ccc(Cl)cc3)o2)cc1 | 3.9 | 51.6* | -15.3 | -0.2 | -2.0 | -4.0
Cc1cc2nc3ccc(=[N+](C)C)cc-3sc2cc1N | 1.9 | 3.0 | 101.9* | 36.5* | 2.3 | -25.6
Cc1ccc2[nH]c(=O)c(CN(Cc3cccnc3)Cc3nnnn3CCN3CCOCC3)cc2c1 | -1.4 | 10.6 | 19.5 | -0.2 | -5.9 | 1.5
CCCCN1CCN=C1N(C)C | 0.2 | -7.7 | -14.4 | 0.1 | -1.5 | 7.6
COc1ccc(CCNC(=O)CNC(=O)Cn2ccc3ccccc3c2=O)cc1OC | 2.0 | -4.7 | -10.3 | 0.1 | -6.9 | -2.6
Cc1ccc(CCNC(=O)C2CCC(=O)N2C2CCCC2)cc1 (stereo unspecified) | -0.6 | 62.5* | 0.0 | 0.2 | -11.1 | 5.5
COC(CNc1ncnc2c1cnn2C)OC | 0.8 | 53.4* | 7.6 | -0.1 | -4.1 | 9.9
COc1ccc(OC)c2c1C(=O)c1ccccc1C2=O | 15.4 | 35.1 | 22.3 | . | . | .
Cc1ccccc1Cn1cccc1/C=C1/C(=N)N2C=CSC2=NC1=O | -0.7 | 55.5* | -25.2 | 0.2 | 5.1 | 2.9
COc1ccc(NC(=O)Nc2nnc(C(C)(C)C)s2)cc1 | 3.6 | 58.3* | -4.7 | 0.1 | 2.9 | -1.6
S=C1Cc2ccccc2N1 | 0.1 | -13.6 | 67.1* | -0.3 | 48.7 | -16.6
O=C1CSC(=S)N1/N=C/c1ccc(O)c(O)c1O | -0.6 | -6.1 | 78.6* | 0.0 | -1.2 | 16.8
Cc1ccc(-n2c(=S)sc3c(=O)n(-c4ccc(F)cc4)c(SCC(=O)O)nc32)cc1C | 4.3 | -10.1 | 31.7 | 0.1 | -7.1 | 4.9
Cc1ccc(S(=O)(=O)N2CCN(c3ccnc4cc(Cl)ccc34)CC2)cc1C | 12.9 | 32.1 | 23.9 | 0.7 | 46.1 | -12.4
Cc1nc2ccccc2n1Cc1ccccc1Br | 0.1 | 6.6 | -1.7 | 2.3 | -3.6 | -12.9
CC(=O)c1cccc(-c2cnc3c(NC=O)cc(-c4ccc(F)cc4)cn23)c1 | . | . | . | -0.4 | 17.0 | 60.9*
COc1cc(CNCCNC(=O)c2nonc2N)ccc1OCc1ccc(Cl)cc1 | -1.1 | -16.9 | 15.3 | 1.5 | 0.9 | -28.3
CC1Sc2ccc(S(=O)(=O)N3CCC(C(=O)NCCc4ccccc4)CC3)cc2NC1=O (stereo unspecified) | 1.4 | -2.4 | -6.0 | 0.1 | -0.1 | -3.4
CSCCC(NC(=O)c1ccco1)C(=O)N1CCCCCCC1 (stereo unspecified) | -0.6 | 3.8 | -10.7 | -0.1 | -6.7 | -2.9
COc1cc(C(=O)Nc2ccc(S(=O)(=O)Nc3nccc(C)n3)cc2)c([N+](=O)[O-])cc1OC | -0.5 | -4.4 | -4.6 | -0.2 | -2.6 | 5.9
COc1ccc2nc3n(c(=O)c2c1)-c1cc2ccccc2cc1C(=O)NC3Cc1ccc(O)cc1 (stereo unspecified) | 7.8 | 2.2 | 0.4 | -0.1 | 24.2 | 19.1
COc1ccc2noc3c2c1C(=O)c1ccccc1-3 | 168.6* | -115.1 | 57.2 | 0.1 | -139.5 | 10.3
SMILES | CRFR2-BP ag | CRFR2-BP antag | PfG6PD inh | aDG glyco up | FAS TE block | Cardio protect
CCN=c1scc(C)n1/N=C/c1cc(Br)c(O)c(Br)c1 | 1.1 | 6.3 | 3.2 | -0.4 | 7.4 | 0.1
O=C(N/N=C/c1ccc([N+](=O)[O-])s1)c1ccccc1 | 0.0 | 2.7 | 16.7 | 9.5* | -0.5 | -3.5
CCOc1ccc(NC(=O)CCNS(=O)(=O)c2cccc3nonc23)cc1 | 0.6 | 54.9* | 12.7 | 0.1 | -1.6 | 7.7
O=C(NCCc1cn[nH]c1)C1CCC(=O)N(CCc2cccc(F)c2)C1 (stereo unspecified) | -0.7 | 103.5* | -11.6 | -0.1 | 0.1 | 2.3
COc1ccc2c(CC(=O)OCC(=O)N(C)c3c(N)n(Cc4ccccc4)c(=O)[nH]c3=O)coc2c1 | 2.2 | -2.1 | -13.7 | 0.0 | -0.2 | 5.3
C=CCn1cc(F)c(=O)n(CC=C)c1=O | 1.6 | -4.3 | -20.9 | -0.1 | -1.9 | 5.5
O=C(N/N=C/c1cn(-c2ccccc2)nc1-c1cccs1)c1ccncc1 | -0.5 | -24.1 | -14.0 | 0.3 | 3.8 | 53.6*
O=C(COC(=O)Cc1n[nH]c(=O)c2ccccc12)Nc1ccc(Cl)cc1F | -1.8 | 12.5 | -8.4 | -0.1 | -3.8 | 56.4*
CCSc1nc2ccccc2n1CC(=O)N1CCCCC1 | 1.7 | 85.7* | -0.4 | 0.1 | -5.6 | 11.7
S=c1[nH]nc2ccc3ccccc3n12 | . | . | . | -0.2 | -2.7 | -3.1
Cc1ccccc1C(=O)Nc1ccc2c(C#N)c3nc4ccccc4nc3n2c1 | 83.5* | -37.8 | 18.5 | -0.4 | -5.2 | 64.7*
Nc1ccc(C(=O)OCC(=O)N2CCc3ccccc3C2)cc1[N+](=O)[O-] | -2.2 | -39.6 | 7.0 | -0.1 | 22.8 | 0.7
O=C(NCc1ccc(F)cc1)c1ccc(N2CCOCC2)c([N+](=O)[O-])c1 | -3.5 | -2.4 | -4.8 | 0.0 | 0.6 | 0.2
CC(C)C1Nc2ccc(C(=O)N3CCN(c4ccccn4)CC3)cc2NC1=O (stereo unspecified) | -0.1 | -1.9 | -20.0 | 0.1 | -4.7 | 51.4*
O=[N+]([O-])c1ccc(N2CCN(c3ccc(F)cc3)CC2)cc1 | 7.4 | -9.3 | 0.4 | 0.1 | 18.0 | -4.3
CCOc1ccc(C(=O)COC(=O)c2nn(CC)c(=O)c3ccccc23)cc1 | 0.9 | 1.2 | -0.3 | -0.1 | 21.3 | 0.1
Cc1ccc(S(=O)(=O)N(C)C)cc1-n1c(SCC(=O)Nc2ccc(F)cc2Cl)nc2ccccc2c1=O | -0.7 | 3.2 | -0.7 | -0.6 | 23.3 | 2.2
CCCCC(=O)Nc1c2c(nn1-c1cccc(C)c1C)CS(=O)(=O)C2 | 5.1 | 7.3 | -16.2 | 0.1 | -3.6 | -6.8
CCOC(=O)C1CCN(C(=O)Nc2cc(Cl)cc(Cl)c2)CC1 | -1.8 | 7.4 | 9.4 | 0.0 | 13.7 | -7.2
COc1ccc(C(=O)Nn2c(SCc3ccc([N+](=O)[O-])cc3)nc3ccccc3c2=O)cc1 | 3.4 | 13.4 | -23.8 | -0.1 | 52.2* | -12.0
CCSc1nsc(NC(=O)Nc2cccc(F)c2)n1 | 52.0* | 12.8 | 9.1 | 0.1 | 10.7 | -16.1
COC(=O)c1sc(-c2ccc(C(C)(C)C)cc2)cc1NC(=O)CSCC(=O)O | 1.1 | 53.6* | -31.4 | -0.1 | -45.4 | -3.7
COc1cc(C(=O)N/N=C/c2ccc(OC(=O)c3ccccc3Cl)cc2)ccc1O | -0.2 | -13.2 | -3.3 | 0.1 | 6.6 | 51.5*
Cc1ccc([N+](=O)[O-])cc1N=Nc1c(C)[nH]n(C(N)=S)c1=O | -1.2 | -3.5 | -13.2 | -0.1 | -4.3 | 1.7
